FLuc modulator – firefly luciferase modulation, counter-screen for miR-21 project; Potency, µM (highest dose often 57.5 µM), inactives show top-dose activity change, negative = inhibition, actives largely listed as inhibitors; 360,000 tested, 6.9% active; purified FLuc, Km substrates, luminescence inhibition; AID 588342;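 also: plate controls were vehicle for no effect and reference inhibitor for full effect; nearly all actives have a fitted effect of over 55% in size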
Target sequence (P08659 whole entry, looked up): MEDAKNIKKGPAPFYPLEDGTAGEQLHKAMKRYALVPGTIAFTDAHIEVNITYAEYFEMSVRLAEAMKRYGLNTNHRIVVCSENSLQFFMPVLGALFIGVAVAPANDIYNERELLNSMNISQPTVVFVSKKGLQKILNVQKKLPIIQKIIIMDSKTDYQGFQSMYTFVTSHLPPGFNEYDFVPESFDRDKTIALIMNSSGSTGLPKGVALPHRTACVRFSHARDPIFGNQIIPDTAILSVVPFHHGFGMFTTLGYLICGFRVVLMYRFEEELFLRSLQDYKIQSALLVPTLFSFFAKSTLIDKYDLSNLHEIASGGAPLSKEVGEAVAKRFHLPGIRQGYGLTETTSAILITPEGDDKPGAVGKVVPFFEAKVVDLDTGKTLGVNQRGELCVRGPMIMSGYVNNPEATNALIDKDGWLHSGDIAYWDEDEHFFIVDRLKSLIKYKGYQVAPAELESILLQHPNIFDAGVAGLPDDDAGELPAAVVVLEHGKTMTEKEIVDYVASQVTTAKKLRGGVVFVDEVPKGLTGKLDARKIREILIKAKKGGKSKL
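Purified P. pyralis luciferase (10nM final) with 10uM D-luciferin and 10uM ATP (Km levels) in 50mM Tris acetate pH 7.5, 10mM Mg acetate, 0.01% Tween-20, 0.05% BSA; qHTS 6-point titration, ~60 µM downward; luminescence read.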
Rab9 prom act – Rab9 promoter activation | Potency, µM (doses to about 9.22 µM), without a hit: at the top dose activation, negative = inhibition, most hits filed as activators | Huh7 Rab9 promoter-luciferase reporter, luminescence, 24 h | 320,000 tested, 2.8% active; also: % of control where 0% means no effect; nearly all actives have a fitted effect of over 60% in size
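Rab9 promoter-driven luciferase in stably transfected Huh7 cells; 1500 cells/well rested 2 h, exposed to compound in DMSO for 24 h at 37 °C, 5% CO2. Luminescence read 10 min after adding luciferase reagent at ambient temperature.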
NPC1 prom act – activates the NPC1 promoter | Huh7 NPC1 promoter luciferase reporter, 24 h | Potency, µM (top dose mostly 9.22 µM), for the others: at the highest dose activation, most hits filed as activators | 320,000 tested, 2.4% active | AID 485313; also: % of control where 0% means no effect; nearly all actives have a fitted effect of over 60% in size
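Cells: Huh7 expressing luciferase under the NPC1 promoter, 1500/well. Seeded 2 h, compound added, incubated 24 h at 37 °C. Luciferase reagent, 10 min ambient, then luminescence.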
ELG1 genotoxic – induces genotoxicity in HEK293T cells with luciferase-tagged ELG1; HEK293T ELG1-luciferase reporter, luminescence, 16 h; Potency, µM (highest dose often 46 µM), without a hit: at the top dose activity change, positive = activation, most hits filed as activators; 330,000 tested, 1.3% active; AID 504466; also: % of control where 0% means no effect; nearly all actives have a fitted effect of over 60% in size
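Quantitative HTS format in 1536-well plates. HEK293T ELG1-luciferase reporter cells receive test compound and are incubated 16 hr at 37 °C, 5% CO2; ONE-Glo added, 30 min room temperature, then luminescence read.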
SMN2 splice enh – increases expression of the SMN2 splice variant; 210,000 tested, 2.8% active; Potency, µM (series often up to 46.1 µM), without a hit: at the highest dose activity change, positive = activation, most hits filed as activators; HEK293 SMN2-luciferase splicing reporter, luminescence, 30-36 h; also: % of control where 0% means no effect; nearly all actives have a fitted effect of over 55% in size
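HEK293 cells carry an SMN2 minigene-luciferase reporter in which exon 7 inclusion puts luciferase in frame. Cells were seeded at 2000 cells/well, attached for 10-12 hours, then exposed to compounds for 30-36 hours at 37C before ONE-Glo luminescence.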
An asterisk follows results filed as active; ? = inconclusive; . = not tested or not shown; [ ] = dose if it differs, or a comment. Compounds with a hit are over-represented: about 7.5% of the library has one in this group of screens. Calls follow the shape of the dose curve; as a rule, active = well fitted curve in the direction sought with a large enough effect; inconclusive = small, poorly fitted or top-dose-only effect, or another doubt; inactive = no such curve, though single readings can be large; an effect the other way counts as inactive or inconclusive. Potency is read from the fitted curve at half-maximal effect.

SMILES	FLuc modulator	Rab9 prom act	NPC1 prom act	ELG1 genotoxic	SMN2 splice enh
COc1cccc(/C(C)=N/NC(=O)c2ccc(N(C)C)cc2)c1	19µM*	3.55µM*	?	?	?
Cc1cc(C(=O)NC2CCCCC2)c(C)n1-c1ccc(F)cc1	6.01µM*	2.51µM*	2.82µM*	5.8µM*	?
C/C(=N\NC(=O)c1ccc(F)cc1)c1ccccn1	8.49µM*	-31.5%	?	5.17µM*	.
COc1ccc(OCc2cc(C(=O)N(C)CCC3CCOCC3)no2)c(Cl)c1	16.9µM*	?	?	?	.
Cc1nn(C)c2ncc(C(N)=O)c(Oc3ccc(Cl)cc3)c12	-1.7%	-1.8%	-1.6%	-14.4%	.
Cc1nc(Br)c(Br)c(C)c1Br	-4.8%	-1.6%	-2.9%	2.1%	.
CCOc1ccc(-c2cc(C(=O)NCCCn3ccnc3)c3ccccc3n2)cc1	6.01µM*	18.7%	10.6%	-7.8%	21.4%
CC(C)CCN1CCNC(=O)C1CC(=O)N(C)CCCN1CCOCC1 (stereo not given)	-0.3%	0.1%	-0.6%	1.2%	.
Cc1ccc(-c2cc(=O)c3cc(Cl)ccc3[nH]2)cc1	0.536µM*	3.98µM*	?	?	.
Cc1ccc(OCC(=O)NC(=S)Nc2ccc(Br)cn2)cc1	-0.5%	-6.0%	-0.6%	1.6%	.
O=C(NCc1ccc(F)cc1)c1cnn2ccccc12	12µM*	2µM*	3.16µM*	?	12.6µM*
O=[N+]([O-])c1ccc(-c2nc(-c3ccncc3)no2)cc1	?	?	?	11.7%	.
CCC(C)C(NC(=O)CCC(=O)OCC(=O)[C@@]1(O)CCC2[C@@H]3CCC4=CC(=O)C=C[C@]4(C)C3[C@@H](O)C[C@@]21C)C(=O)O (stereo not given in full)	0.6%	3.0%	-1.9%	11.3%	.
C[C@@H]1NC(=O)N(CCCn2ccnc2)C1=O	1.1%	-0.6%	2.7%	-1.9%	.
CCC1=C(OC(=O)N(CC)CC)N2C(=O)OC(=NCC(=O)OC)[C@]2(Cc2ccccc2)[C@H]2C1=CC[C@H]1C(=O)NC(=O)[C@H]12	0.3%	-9.3%	0.2%	0.6%	-13.7%
O=C(/C=C/c1ccc(OC(F)F)cc1)Nc1cccc(S(=O)(=O)N2CCOCC2)c1	4.78µM*	1.9%	14.8%	-27.8%	.
CCCNC(=O)Nc1nc2ccccc2s1	9.53µM*	2.51µM*	2.24µM*	?	.
CCn1c(C)nc2cc(C(=O)NNC(=S)Nc3ccccc3OC)ccc21	19µM*	?	24.0%	9.6%	.
COc1ccccc1-n1cnc2cc(NCc3ccco3)ccc21	19µM*	5.0%	-3.0%	?	7.1%
Cc1cc(NC(=O)Cc2cc(F)cc(F)c2)no1	0.1%	2.7%	-0.8%	-8.3%	.
Cc1ccc(C(=O)Nc2nc3ccccc3s2)s1	0.536µM*	0.398µM*	0.631µM*	?	-13.7%
C/C(=N\NC(=O)c1nnn(-c2nonc2N)c1C(C)C)c1ccncc1	-0.1%	-12.8%	15.6%	-4.6%	.
COc1ccc(/C=C/C2=Nc3ccccc3NC(C)(C)C2)cc1OC	6.01µM*	?	29.0%	-4.7%	.
COc1cccc(NC(=O)c2ccco2)c1	?	?	?	14.6µM*	10µM*
COC(=O)c1ccc2nc(Nc3nc4ccc(F)cc4s3)sc2c1	4.78µM*	-20.5%	-18.5%	?	-93.4%
SMILES	FLuc modulator	Rab9 prom act	NPC1 prom act	ELG1 genotoxic	SMN2 splice enh
O=C(Nc1cccc(C(F)(F)F)c1)C1CCN(S(=O)(=O)c2cccnc2)CC1	0.7%	0.7%	-1.1%	-4.1%	.
CC1=C(C(=O)Nc2ccccc2)C(c2ccccc2)n2nc(-c3ccco3)nc2N1 (stereo not given)	3.1%	.	.	.	-2.2%
O=C(NCCc1c[nH]c2ccccc12)/C(=C\c1ccco1)NC(=O)c1ccco1	4.2%	-3.7%	-2.4%	2.4%	-6.8%
Cc1ccc(OCCNC(=O)c2ccccc2F)cc1	?	25.3%	18.0%	13.8%	.
c1ccc(C(Cc2nc(-c3cccnc3)no2)c2ccccc2)cc1	-2.8%	0.4%	-1.9%	-16.7%	-0.7%
Fc1ccccc1Cc1nnc2n1N=C(c1ccc(Cl)cc1)CS2	-1.8%	1.4%	1.0%	-1.3%	25.9%
Cc1ccc(S(=O)(=O)N2CCOCC2)cc1NC(=O)COC(=O)c1cnc(Cl)c(Cl)c1	2.9%	-2.5%	-2.7%	6.7%	.
C[C@H](NC(N)=O)C(=O)Nc1ccc(OCc2ccccc2)cc1	?	3.55µM*	?	13.6%	15.8µM*

From PubChem
